Measurements from PubChem BioAssay (Tox21).
Records with an inconclusive call do not appear. Active and inactive are the calls of the source. Unless noted, calls come from the whole dose curve; as a rule, active = well fitted curve in the direction sought with a large enough effect in the repeat runs; inconclusive = weak or mixed curves; inactive = no such curve, though single readings can be large; an effect the other way counts as inactive or inconclusive.

Legend:
[1] = qHTS RealTime-Glo MT Cell Viability Assay in HEK293 cells - 0 hour (AID 1224880); note: top concentration of the series differs between compounds; nearly all actives have a fitted effect of over 45% in size
Summary of the method: (§1)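 HEK293 + NanoLuc + prosubstrate, 600 cells/well; 5 h, 37 C/5% CO2; compound 23 nL in DMSO by pintool; 37 C; luminescence read at 0, 8, 16, 24, 32 and 40 h time points.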

[2] = A CellTox Green Cytotoxicity Assay to monitor cytotoxicity in HEK293 cells - 32 hour (AID 1224881); note: nearly all actives have a fitted effect of over 40% in size
Summary of the method: (§2)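 Tox21 screen in HEK293: membrane-impermeant cyanine dye fluoresces on binding dead-cell DNA; compound pinned 5 h post-seeding, plates held at 37 C, signal read repeatedly through 40 h.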

[3] = A CellTox Green Cytotoxicity Assay to monitor cytotoxicity in HepG2 cells - 0 hour (AID 1224882); note: nearly all actives have a fitted effect of over 35% in size
Summary of the method: (§3)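 Measurements at 0, 8, 16, 24, 32 and 40 h of treatment captured CellTox Green fluorescence in HepG2 cells that had been co-plated with reagent and preincubated 5 h at 37 C/5% CO2.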

[4] = qHTS RealTime-Glo MT Cell Viability Assay in HepG2 cells - 16 hour (AID 1224885); note: nearly all actives have a fitted effect of over 50% in size
Summary of the method: (§4)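 Compound treatment began 5 h after plating HepG2 cells (600/well) with NanoLuc luciferase and prosubstrate. Plates stayed at 37 C for 40 h; luminescence was captured at six time points, 0 h through 40 h.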

[5] = qHTS RealTime-Glo MT Cell Viability Assay in HEK293 cells - 24 hour (AID 1224886); note: top concentration of the series differs between compounds; nearly all actives have a fitted effect of over 50% in size
Summary of the method: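 Quantitative high-throughput screen of the Tox21 10K library in HEK293: cells and RealTime-Glo reagents plated together, compound added at 5 h, luminescence monitored through 40 h at 37 C.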

[6] = qHTS RealTime-Glo MT Cell Viability Assay in HEK293 cells - 8 hour (AID 1224887); note: top concentration of the series differs between compounds; nearly all actives have a fitted effect of over 50% in size
Summary of the method: as §1

[7] = A CellTox Green Cytotoxicity Assay to monitor cytotoxicity in HEK293 cells - 16 hour (AID 1224888); note: nearly all actives have a fitted effect of over 35% in size
Summary of the method: as §2

[8] = qHTS RealTime-Glo MT Cell Viability Assay in HepG2 cells - 0 hour (AID 1224889); note: nearly all actives have a fitted effect of over 50% in size
Summary of the method: as §4

[9] = A CellTox Green Cytotoxicity Assay to monitor cytotoxicity in HepG2 cells - 8 hour (AID 1224890); note: nearly all actives have a fitted effect of over 45% in size
Summary of the method: as §3

[10] = qHTS assay to identify small molecule antagonists of the estrogen receptor alpha (ER-alpha) signaling pathway using the BG1 cell line in the presence of 0.1 nM 17-beta-estradiol - cell viability counter screen (AID 1259241); note: nearly all actives have a fitted effect of over 40% in size
Summary of the method: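 Cells were plated and left 24 hr, compounds in DMSO were pinned in, 17beta-estradiol was added to 0.1 nM final, and after 22 hr CellTiter-Fluor reagent was added for 30 min before fluorescence was read.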

[11] = qHTS assay to identify small molecule antagonists of the androgen receptor (AR) signaling pathway using the MDA cell line in the presence of 0.5 nM R1881 - cell viability counter screen (AID 1259242); note: nearly all actives have a fitted effect of over 45% in size
Summary of the method: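 Concentration-response screen of compounds for toxicity in MDA-kb2 reporter cells: 16 hr at 37C with 0.5 nM R1881, endpoint live-cell protease fluorescence measured in the reporter wells.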

[12] = biological target: Estrogen receptor (Homo sapiens) (UniProt P03372); assay: qHTS assay to identify small molecule antagonists of the estrogen receptor alpha (ER-alpha) signaling pathway using the BG1 cell line in the presence of 0.1 nM 17-beta-estradiol (AID 1259244); note: nearly all actives have a fitted effect of over 50% in size
Sequence of Estrogen receptor (Homo sapiens) (P03372 whole entry, looked up): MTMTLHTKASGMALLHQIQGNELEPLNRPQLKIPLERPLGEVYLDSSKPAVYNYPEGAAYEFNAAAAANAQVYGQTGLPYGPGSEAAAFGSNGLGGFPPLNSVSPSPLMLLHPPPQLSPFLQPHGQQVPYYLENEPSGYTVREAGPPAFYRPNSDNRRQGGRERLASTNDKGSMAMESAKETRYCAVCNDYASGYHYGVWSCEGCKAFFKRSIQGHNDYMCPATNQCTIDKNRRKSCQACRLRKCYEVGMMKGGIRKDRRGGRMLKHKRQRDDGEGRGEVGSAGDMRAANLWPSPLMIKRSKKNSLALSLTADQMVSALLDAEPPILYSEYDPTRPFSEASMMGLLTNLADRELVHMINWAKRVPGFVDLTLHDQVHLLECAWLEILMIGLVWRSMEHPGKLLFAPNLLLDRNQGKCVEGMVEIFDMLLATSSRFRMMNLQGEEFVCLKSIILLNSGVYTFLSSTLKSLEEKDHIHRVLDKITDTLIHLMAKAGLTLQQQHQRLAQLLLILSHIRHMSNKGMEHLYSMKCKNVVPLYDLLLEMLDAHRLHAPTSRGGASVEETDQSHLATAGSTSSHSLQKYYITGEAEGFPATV
Summary of the method: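 Compounds were tested against 0.1 nM (final) 17beta-estradiol in VM7Luc4E2 cells, which express full-length ER-alpha and an ERE-luciferase reporter; luminescence was recorded following 22 h exposure.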

[13] = qHTS assay to identify small molecule HDAC inhibitors - cell viability counter screen (AID 1259365)
Summary of the method: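 Counter screen in wild-type HCT-116 cells: compounds dissolved in DMSO are pin-transferred onto overnight-plated cells and left 2hr at 37C. ATP-based CellTiter-Glo luminescence then measures viable cells.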

[14] = qHTS assay to identify small molecule agonists of the sonic hedgehog signaling (Shh) pathway - cell viability counter screen (AID 1259366); note: nearly all actives have a fitted effect of over 50% in size
Summary of the method: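 Cells are plated at 2,000 per well and left 4hr at 37C, 5% CO2 before compound addition. After 23hr of treatment, CellTiter-Fluor reagent is added for 1hr at 37C and fluorescence is measured.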

[15] = qHTS assay to identify small molecule antagonists of the sonic hedgehog signaling (Shh) pathway - cell viability counter screen (AID 1259367); note: nearly all actives have a fitted effect of over 55% in size
Summary of the method: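 Viability was read by CellTiter-Fluor fluorescence in the same wells, reagent added 23 hr into compound treatment and incubated 1 hr at 37C. The 3T3 Gli1-Luc reporter cells (2,000/well) received conditioned medium after compound and ran 24 hr.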

[16] = A CellTox Green Cytotoxicity Assay to monitor cytotoxicity in HEK293 cells - 8 hour (AID 1224884); note: nearly all actives have a fitted effect of over 35% in size
Summary of the method: as §2

[17] = biological target: Androgen receptor (Homo sapiens) (UniProt P10275); assay: qHTS assay to identify small molecule antagonists of the androgen receptor (AR) signaling pathway using the MDA cell line in the presence of 0.5 nM R1881 (AID 1259243); note: nearly all actives have a fitted effect of over 50% in size
Sequence of Androgen receptor (Homo sapiens) (P10275 whole entry, looked up): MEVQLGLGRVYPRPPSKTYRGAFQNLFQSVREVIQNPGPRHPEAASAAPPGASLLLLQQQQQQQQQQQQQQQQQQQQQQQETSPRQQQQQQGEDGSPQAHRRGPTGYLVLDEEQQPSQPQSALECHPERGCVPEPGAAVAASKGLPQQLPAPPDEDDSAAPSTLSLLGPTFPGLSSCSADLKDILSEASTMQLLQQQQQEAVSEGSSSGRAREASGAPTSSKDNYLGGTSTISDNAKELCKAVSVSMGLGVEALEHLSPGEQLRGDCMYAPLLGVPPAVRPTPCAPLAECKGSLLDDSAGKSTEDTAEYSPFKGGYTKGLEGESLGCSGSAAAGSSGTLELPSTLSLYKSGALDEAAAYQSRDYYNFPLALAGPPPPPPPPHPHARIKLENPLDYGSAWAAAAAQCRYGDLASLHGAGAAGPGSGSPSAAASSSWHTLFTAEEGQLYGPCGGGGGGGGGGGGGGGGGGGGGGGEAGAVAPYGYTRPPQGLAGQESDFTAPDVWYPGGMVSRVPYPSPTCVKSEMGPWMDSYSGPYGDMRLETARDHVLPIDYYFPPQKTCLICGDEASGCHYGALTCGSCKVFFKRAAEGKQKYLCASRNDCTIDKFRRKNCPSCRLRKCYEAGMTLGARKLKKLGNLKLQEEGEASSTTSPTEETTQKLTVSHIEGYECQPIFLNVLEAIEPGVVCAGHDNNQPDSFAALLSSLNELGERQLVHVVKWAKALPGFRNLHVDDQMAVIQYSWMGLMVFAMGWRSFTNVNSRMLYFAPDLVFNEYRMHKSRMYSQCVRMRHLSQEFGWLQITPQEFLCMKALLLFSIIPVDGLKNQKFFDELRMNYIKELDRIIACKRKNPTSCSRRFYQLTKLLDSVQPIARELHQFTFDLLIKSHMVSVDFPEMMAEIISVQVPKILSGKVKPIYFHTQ
Summary of the method: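 With R1881 held at 0.5 nM (final), compound effects on MMTV-luciferase expression in MDA-kb2 cells were scored by luminescence after a 16 hr, 37C incubation.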

[18] = qHTS assay to identify small molecule HDAC inhibitors (AID 1259364);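 note: wild-type HCT-116 cells with endogenous class I/II HDAC activity; top concentration of the series differs between compounds; nearly all actives have a fitted effect of over 45% in size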
Summary of the method: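 Screening used wild-type human colon HCT-116 cells incubated overnight, dosed with compounds for 2 hours, and assayed with a homogeneous luminogenic HDAC I/II reagent for 30 minutes at room temperature.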

[19] = qHTS assay to identify small molecule phospholipidosis (PLD) inducers (AID 1259344; active = well fitted curve in the direction sought with a large enough effect; an effect the other way counts as inactive or inconclusive)
Summary of the method: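 Phospholipid accumulation was scored by imaging: fixed, Hoechst-counterstained HepG2 cells stained with LipidTOX Red after 24 h compound exposure at 37 C. Read-outs were pit count and pit intensity per well or per cell, with amiodarone and DMSO controls.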
% is set by controls: 0 for no effect and ±100 for the full control effect.

CCOC(=O)CC(=O)c1ccccc1
inactive: Potency [1] | Potency [2] | outcome [3] | outcome [4] | Potency [5] | Potency [6] | outcome [7] | Potency [8] | outcome [9] | Potency [10] | outcome [11] | Potency [12] | outcome [13] | Potency [14] | Potency [15]

CC(C)(C)OC(=O)c1ccc(O)cc1
inactive: Potency [1] | Potency [2] | outcome [3] | outcome [4] | Potency [5] | Potency [6] | outcome [7] | Potency [8] | outcome [9] | Potency [10] | outcome [13] | Potency [14] | Potency [15]

OCCC(F)(F)C(F)(F)C(F)(F)C(F)(F)C(F)(F)C(F)(F)C(F)(F)C(F)(F)F
inactive: Potency [1] | Potency [2] | outcome [3] | Potency [16] | outcome [4] | Potency [5] | Potency [6] | outcome [7] | Potency [8] | outcome [9] | Potency [10] | outcome [11] | Potency [17] | Potency [12] | Potency [18] | outcome [13] | Potency [14] | Potency [15]

ClCCCl
inactive: Potency [1] | Potency [2] | outcome [3] | outcome [4] | Potency [5] | Potency [6] | outcome [7] | Potency [8] | outcome [9] | Potency [10] | outcome [11] | Potency [12] | Potency [18] | outcome [13] | Potency [14] | Potency [15]

CC(C)=CCOC(=O)c1ccccc1
inactive: Potency [1] | Potency [2] | outcome [3] | Potency [16] | outcome [4] | Potency [5] | Potency [6] | outcome [7] | Potency [8] | outcome [9] | Potency [10] | outcome [11] | Potency [18] | outcome [13] | Potency [14] | Potency [15]

CC(C)CCCC(C)(C)O
inactive: Potency [1] | Potency [2] | outcome [3] | Potency [16] | outcome [4] | Potency [5] | Potency [6] | outcome [7] | Potency [8] | outcome [9] | Potency [10] | outcome [11] | Potency [12] | Potency [18] | outcome [13] | Potency [14] | Potency [15]

O=S(O)(O)=S
inactive: activity change, negative = cytotoxicity [1] 1.11% [at 6.97 µM] | cytotoxicity increase [2] -0.289% [at 6.97 µM] | cytotoxicity [3] 8.46% [at 6.97 µM] | cytotoxicity increase [16] -1.12% [at 6.97 µM] | activity change, negative = cytotoxic [4] 1% [at 6.97 µM] | activity change, negative = cytotoxicity [5] 1.38% [at 6.97 µM] | activity change, negative = cytotoxicity [6] 0.371% [at 6.97 µM] | activity change [7] -0.887% [at 6.97 µM] | activity change, negative = cytotoxicity [8] -0.126% [at 6.97 µM] | cytotoxicity increase [9] 4.07% [at 6.97 µM] | activity change, negative = cytotoxicity [10] 6.4% [at 8.39 µM] | viability change, negative = cytotoxic [11] -0.767% [at 8.39 µM] | activity change, negative = inhibition [12] 19% [at 8.39 µM] | activity change, negative = inhibition [18] 3.04% [at 8.39 µM] | activity change, negative = cytotoxicity [13] 0.217% [at 8.39 µM] | viability change, negative = cytotoxic [14] -0.643% [at 8.39 µM] | viability change, negative = cytotoxic [15] 1.07% [at 8.39 µM]

CC[C@H](C)C(=O)O[C@H]1C[C@H](O)C=C2C=C[C@H](C)[C@H](CC[C@@H](O)C[C@@H](O)CC(=O)O)[C@H]21
inactive: Potency [1] | Potency [2] | outcome [3] | Potency [16] | outcome [4] | Potency [5] | Potency [6] | outcome [7] | Potency [8] | outcome [9] | outcome [11] | Potency [12] | outcome [19] | Potency [18] | outcome [13] | Potency [14] | Potency [15]
